Data as given in PubChem BioAssay.

assay: anti-His antibody binders, primary screen, artefact control for SMM control protein annotation, biochemical, small-molecule microarray, 635 nm fluorescence (AID 1128); conditions: anti-His Alexa647 antibody binding, higher = more signal;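 note: score merges feature fluorescence with signal-to-noise for each printed compound spot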

Compound | composite z-score
COc1ccc(CCN2C(=O)[C@@]3(c4ccc([N+](=O)[O-])cc4)CC(=O)N(CC45CC6CC(CC(C6)C4)C5)[C@@H]3c3ccc(CO)cc32)cc1 | 0.286
C=CCN1C(=O)[C@@]2(Cc3ccccc3)N=C(c3ccc(OCCCO)cc3)O[C@H]2c2ccccc21 | 1.69
CN1CCC(CCCO)=CC1C1CC1 (stereo unspecified) | 0.346
CC(C)N1CC=CC23O[C@@H]4/C=C\CCCOC(=O)C4[C@H]2C(=O)N(CCCCCO)[C@@H]3C1=O (stereo partly specified) | -2.21
COCCOC(=O)N1C(=O)[C@@]2(c3cc(C#CCC(C(=O)OC)C(=O)OC)ccc31)[C@H](C(=O)N1CCN(c3ncccn3)CC1)[C@H]1C(=O)O[C@H](c3ccccc3)[C@H](c3ccccc3)N1[C@@H]2c1ccc(O)cc1 | 1.55
CCC(=O)[C@]12O[C@@]3([C@@H]4C(=O)OCC[C@@H]41)N(Cc1ccccc1)C(C)=C(C(=O)OC)[C@@H](c1ccccc1)N3C2=O | -0.97
COC(=O)[C@@]1(Cc2ccc(OC)cc2)[C@H]2c3cc(C(=O)N(C)C)n(Cc4ccc(C)c(F)c4F)c3C[C@H]2CN1C(=O)c1ccccc1 | 0.158
COc1cc(CO)cc(I)c1O[C@H]1C=C(C(=O)NCCO)C[C@@H](NCCc2c[nH]c3ccccc23)[C@@H]1O | 0.876
Cc1ccc(N2C(=O)c3ccccc3[C@](C)(C(=O)O)[C@@H]2c2ccc(CO)cc2)nc1 | -0.763
COC(=O)[C@@]1(Cc2ccccc2)[C@H]2c3cc(C(=O)N4CCCC4)n(CCN4CNCC4=O)c3C[C@H]2CN1C(=O)c1ccccc1 | 0.361
CO[C@@H]1COC(=O)[C@H](C)NC(=O)CC=C[C@@H](C)[C@H](OC)COC(=O)[C@H](C)NC(=O)CC=C[C@H]1C | 0.284
C=C(COC)/C(=C/C[C@@H](OC(C)=O)c1cccc(OCCO)c1)c1cc(C(=O)OC)ccc1OC | -1.25
CCOC(=O)C[C@H]1[C@H](OC(=O)c2ccccc2-c2ccccc2)[C@@H](NC(=O)c2ccc(-c3ccccc3)cc2)c2cc(OCCCO)ccc2N1C(=O)Cc1ccc(OC)cc1 | -0.293
[N-]=[N+]=NCc1ccccc1C[C@]1(C(=O)N2CCCCC2)N=C(c2ccc(OCCCO)cc2)O[C@H]1c1ccccc1CN=[N+]=[N-] | 0.538
CO[C@H]1COC(=O)[C@@H](OCc2ccccc2)C=C[C@H](C)[C@@H](OC)COC(=O)[C@H](OCc2ccccc2)C=C[C@@H]1C | -0.12
COCCOC(=O)N1C(=O)[C@@]2(c3cc(C#CCNC(N)=O)ccc31)[C@H](c1ccc(OCCO)cc1)N1[C@H](c3ccccc3)[C@H](c3ccccc3)OC(=O)[C@H]1[C@@H]2C(=O)Nc1nc2ccccc2s1 | 0.0799
CCOC(=O)C1=CC[C@@H](c2ccc(-c3ccc(OCc4ccccc4)cc3)c(OC)c2)N(S(=O)(=O)c2ccc(C)cc2)[C@H]1c1ccccc1 | 1.07
Cc1ccc(S[C@]2(C(=O)O)CC(=O)N(Cc3ccccc3)[C@@H]2c2ccc(CO)cc2)cc1 | -0.846

Compound | composite z-score
Cc1ccc(S[C@]2(C(=O)NC(C)C)CC(=O)N(Cc3cc(C(F)(F)F)cc(C(F)(F)F)c3)[C@@H]2c2ccc(CO)cc2I)cc1 | 2.87
CO[C@@H]1COC(=O)[C@H](COCc2ccccc2)NC(=O)CC=C[C@@H](C)[C@H](OC)COC(=O)[C@H](COCc2ccccc2)NC(=O)CC=C[C@H]1C | -0.156
CCC1=C2CN(Cc3ccccc3Br)[C@@H]([C@@H](O)Cc3ccccc3)C2C=CCC1 (stereo partly specified) | 1.23
COCCOC(=O)N1C(=O)[C@@]2(c3cc(C#CCC(C(=O)OC)C(=O)OC)ccc31)[C@H](c1ccccc1OCCO)N1[C@H](c3ccccc3)[C@H](c3ccccc3)OC(=O)[C@H]1[C@@H]2C(=O)N1CCCCCCC1 | 1.75
CO[C@@H]1COC(=O)[C@@H]2CCCN2C(=O)CC=C[C@@H](C)[C@H](OC)COC(=O)[C@@H]2CCCN2C(=O)CC=C[C@H]1C | -0.775
C=C(COC)/C(=C/C[C@H](OC(C)=O)c1ccc(OCCO)cc1)c1cnc2ccccc2c1 | -0.418
CC(=O)Nc1ccc([C@H]2[C@H](C)CC[C@H]3C(=O)N4[C@@H](CC[C@@H](C)[C@@H]4c4ccc(NC(C)=O)cc4)C(=O)N32)cc1 | 2.46
CN(C)CCCC[C@@H]1NC(=O)[C@@H]2C[C@H](C(=O)O)[C@H](c3ccc(O)cc3)N2C1=O | 1.34
C[C@@H]1CC[C@H]2C(=O)N3[C@@H](CC[C@@H](C)[C@@H]3c3cccc(N4CCOCC4)c3)C(=O)N2[C@H]1c1cccc(Br)c1 | 1.52
CCCN1C(=O)[C@@]2(CCS(=O)(=O)c3ccccc3)N=C(c3ccc(OCCCO)cc3)O[C@H]2c2ccccc21 | 2.79
O=C(O)[C@@H]1Cc2c([nH]c3ccccc23)[C@@H](c2ccccc2)N1 | 0.247
C[C@@H]1CC[C@H]2C(=O)N3CCC[C@H]3C(=O)N2[C@H]1c1ccc(Br)cc1 | 0.136
CCC#CCN(Cc1ccccc1Br)[C@H](/C=C/c1ccccc1)[C@@H](O)Cc1ccccc1 | 0.017
[N-]=[N+]=NCc1ccccc1C[C@]1(C(N)=O)N=C(c2ccc(OCCCO)cc2)O[C@H]1c1ccccc1CN=[N+]=[N-] | 3.15
C=CCC(OC(C)=O)[C@@H]1[C@@H](N(Cc2ccc(-c3ccccc3)cc2)C(=O)c2ccc(-c3ccccc3)cc2)c2cc(OCCCO)ccc2N1C(=O)Cc1ccc(OC)cc1 (stereo partly specified) | -0.347
O=C1C[C@@](C(=O)NC2CC2)(c2ccc([N+](=O)[O-])cc2)[C@@H](c2ccc(CO)cc2I)N1CC12CC3CC(CC(C3)C1)C2 | -0.317
Cc1ccc(N2C(=O)c3ccccc3[C@@H](C(=O)NCC(F)(F)F)[C@@H]2c2ccc(CO)cc2)nc1 | -1.37
C=CC[C@]1(C(=O)O)N=C(c2ccc(OCCCO)cc2)O[C@H]1c1ccccc1 | 0.254
